The record followed here is the supplement of paper PMC6555819.

The test system of the assay is VDR:RXRa (NR concentration 270 nM, RXRa partner concentration 90 nM). Kind of assay: PBM binding z-score (relative to random genomic background probes); higher = stronger binding; sequences stand for … in GC…GCGATTGACAGCGTAGAATGAAGG
The procedure:
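Protein-binding microarray (Agilent 4x180K custom design, double-stranded 60-nt probes: 5' GC cap, 34-nt variable region, 24-nt constant primer region; full probe sequence given). Purified or IVT nuclear receptor:RXRα heterodimers (3:1 NR:RXRα, mostly 270:90 nM) or homodimers were incubated for 1 h in PBS with 2% milk and no ligand, then detected with Alexa488 antibodies. Fluorescence from o1-orientation probes (~5 replicates averaged) was converted to z-scores against 500 random hg19 background probes. Variable regions are seed direct-repeat (DR0–DR5) sites, all their single-nucleotide variants and half-site ablations.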
Turning to CTTGAAAGGTCGTGCTCAGGTGAGTATACCAAAC, the PBM binding z-score was 3.55.
The value for TAGCCTAGGTCATTCAGGGGCCAGGATAGAAAGC was 2.94; that for TCTCGGTGGACACGAAGGTCAGAGCTTTCCAGAG was 1.02; that for CCGAGTAGGTTATGGGGCATTAAGGCAACGGTGA was 0.259.
The value for AGAATGAGGTTATTTAGATCAGGGAATTGCGGTC was 1.88; that for GGAACGAGGGCTTTCGAGTTGATAGCATGGCGAT was -0.0757.
With GATACAGGGTCAGCTCGAGGCCAGAGTATGGAAA the figure was 3.61; with ACAGACAGGTGATGATGGTAACTCAGGCTATCAT, -0.153; with AGAATGAGGTTATACGTAGACCAGGGAAGAAAGT, 1.18.
Take AGTCAATGTTCACTAGGTAACGTAAGATTCAGCT: the PBM binding z-score is -0.0351.
The value for CCTAGTTGGTCAGGATGTCACACACCGGATATGA was 0.176.
The value for CTACCAAGGTGAACAAGGTCCTTGATTACTATTC was 3.56; that for TCAGACAGGTGAAGGTAACTCTGGTACGCAGTCG was 0.577; that for CGAACTAGGTCAAGGACGGTGAATCTCCGCACGC was 1.14.
With CGTCCATGGTCAATGCTAGGTCAGTGAAAGCATT the figure was 0.204; with GCATGTAGGTAATACAAGGTGAAAGTCCGATTGT, 0.342.
Sequence AGTCAAAGTTCATCTAGGTAACGTATGATATGCT had a PBM binding z-score of 4.91.
With GACACAGGGTCAAGGCCAGAGTACGCGTATTGAT the figure was 4.36; with CCTTACGGGTCAAGCTTATAGCACGGGTGGTACG, 3.11.
Consider CCAGTCAGGTGAAAGGTAACTCAGTCTGGTACGC, for which the PBM binding z-score was 0.52.
With CAACCTAGGTCAAAGGTCAAAGTCGAGCCAACCA the figure was 7.01; with CAAACTAGGTCAAGAGGTCAAATTCCGCTTCCCG, 6.17.
The value for CCGACTGGGGGATAAGGTTACCATAAGCCAGCCC was 0.902; that for TCTATCAGGCCAGAGGGTCACTCAAGAGGTACGG was 2.03.
The value for CCAACTAGGTCAAAGGTCAAAGTCGAGCCAACCA was 6.81; that for TCTGCTAGGTCAACAATGGTCAGCTAATCTGCTA was 1.84.
For CAAACTAGGACAAAGGTCAAAGTCGAGCCAACCA, the PBM binding z-score came to 4.93.
With ACAGACAGGTGAGTGTAGGTAACTCAGCTGGACG the figure was -0.371; with ATCGAAATGTCGACGAGGTGAGTATACACCGTTT, 0.509; with TCTTGTAGATCAAATGTTAAGAAAGCCGAAGCCT, 0.366.
Regarding CCGACTGGGGCCAAGGTTACCATACTCAGTACGA, the PBM binding z-score worked out at 0.63.
With GCTTACGGGTCAAACGTTATAGCATGAATAGAAT the figure was 3.74; with TCTTGTAGATCAGCAGGTTCAGAAAGCTGGCCAA, 3.4; with CCTCGCAGGACAGAAGGTCAGAGCTGTCCGCTTT, 0.93.
The value for TCTCGGAGGACACGAAGGTCAGTGCTTTCCAGAG was 2.08; that for TCTCGAAGGACACGAAAGGTCAGAGCTCGACATC was 3.06.
With CCGACTGGGCCAAAGGTCATTGATTCCAATGCTC the figure was 4.58; with TCGAGTAGGTTACCAATGGGGCAATCAGCTTTCT, 0.0268.
CCTCGGAGGACAACAGGAGGGCAGAGCTGCCAGA: the PBM binding z-score is -0.641.
The value for CCTCGGAGGACAACAGGAGGTCAGCGCTGCCAGA was 2.39.
